# Data as given in ChEMBL document CHEMBL3988442, “University of Dundee, Small-Polar-MMV Screening Library” (2021).
# For some assays here: Results with a measured potency or affinity are listed apart.
# What was measured:
# Design in all cases: scale not given: direction of the effect not stated beside the values
# [1] = target: Protein translocase subunit SecA (Escherichia coli (strain K12)) (UniProt P10408); assay: Assay to Identify E. coli SecA ATPase Inhibitors; assay type: functional; settings: 30 µM
# Protein translocase subunit SecA (Escherichia coli (strain K12)), sequence (P10408 whole entry): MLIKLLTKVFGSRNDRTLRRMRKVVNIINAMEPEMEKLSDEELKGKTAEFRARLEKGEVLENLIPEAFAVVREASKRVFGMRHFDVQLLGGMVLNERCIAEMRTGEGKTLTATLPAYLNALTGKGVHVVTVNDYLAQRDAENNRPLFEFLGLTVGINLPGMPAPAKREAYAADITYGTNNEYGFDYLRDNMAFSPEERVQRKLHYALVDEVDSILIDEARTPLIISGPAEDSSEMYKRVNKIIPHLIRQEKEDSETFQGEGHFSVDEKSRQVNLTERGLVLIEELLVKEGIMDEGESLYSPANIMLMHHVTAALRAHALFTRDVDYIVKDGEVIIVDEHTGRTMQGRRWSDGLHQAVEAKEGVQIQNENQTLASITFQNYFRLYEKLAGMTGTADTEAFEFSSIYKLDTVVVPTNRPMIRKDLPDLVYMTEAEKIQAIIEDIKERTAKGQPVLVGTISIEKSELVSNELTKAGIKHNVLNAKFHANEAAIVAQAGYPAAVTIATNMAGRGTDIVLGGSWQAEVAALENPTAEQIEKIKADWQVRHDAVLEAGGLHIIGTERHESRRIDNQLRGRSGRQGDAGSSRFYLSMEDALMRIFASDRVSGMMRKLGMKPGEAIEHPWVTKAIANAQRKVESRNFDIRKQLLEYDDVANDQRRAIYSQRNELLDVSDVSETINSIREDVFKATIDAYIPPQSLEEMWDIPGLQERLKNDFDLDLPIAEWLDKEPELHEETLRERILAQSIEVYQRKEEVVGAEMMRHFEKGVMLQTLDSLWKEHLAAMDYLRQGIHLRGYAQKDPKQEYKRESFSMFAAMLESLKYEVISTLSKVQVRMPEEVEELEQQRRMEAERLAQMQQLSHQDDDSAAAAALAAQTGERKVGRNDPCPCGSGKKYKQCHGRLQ
# [2] = target: T1, Ubiquitin-activating enzyme e1, putative (Leishmania donovani (strain BPK282A1)) (UniProt E9BSI1); assay: Leishmania donovani Ubiquitin Activating Enzyme (LdE1); assay type: functional; settings: 30 µM
# T1 sequence (whole entry): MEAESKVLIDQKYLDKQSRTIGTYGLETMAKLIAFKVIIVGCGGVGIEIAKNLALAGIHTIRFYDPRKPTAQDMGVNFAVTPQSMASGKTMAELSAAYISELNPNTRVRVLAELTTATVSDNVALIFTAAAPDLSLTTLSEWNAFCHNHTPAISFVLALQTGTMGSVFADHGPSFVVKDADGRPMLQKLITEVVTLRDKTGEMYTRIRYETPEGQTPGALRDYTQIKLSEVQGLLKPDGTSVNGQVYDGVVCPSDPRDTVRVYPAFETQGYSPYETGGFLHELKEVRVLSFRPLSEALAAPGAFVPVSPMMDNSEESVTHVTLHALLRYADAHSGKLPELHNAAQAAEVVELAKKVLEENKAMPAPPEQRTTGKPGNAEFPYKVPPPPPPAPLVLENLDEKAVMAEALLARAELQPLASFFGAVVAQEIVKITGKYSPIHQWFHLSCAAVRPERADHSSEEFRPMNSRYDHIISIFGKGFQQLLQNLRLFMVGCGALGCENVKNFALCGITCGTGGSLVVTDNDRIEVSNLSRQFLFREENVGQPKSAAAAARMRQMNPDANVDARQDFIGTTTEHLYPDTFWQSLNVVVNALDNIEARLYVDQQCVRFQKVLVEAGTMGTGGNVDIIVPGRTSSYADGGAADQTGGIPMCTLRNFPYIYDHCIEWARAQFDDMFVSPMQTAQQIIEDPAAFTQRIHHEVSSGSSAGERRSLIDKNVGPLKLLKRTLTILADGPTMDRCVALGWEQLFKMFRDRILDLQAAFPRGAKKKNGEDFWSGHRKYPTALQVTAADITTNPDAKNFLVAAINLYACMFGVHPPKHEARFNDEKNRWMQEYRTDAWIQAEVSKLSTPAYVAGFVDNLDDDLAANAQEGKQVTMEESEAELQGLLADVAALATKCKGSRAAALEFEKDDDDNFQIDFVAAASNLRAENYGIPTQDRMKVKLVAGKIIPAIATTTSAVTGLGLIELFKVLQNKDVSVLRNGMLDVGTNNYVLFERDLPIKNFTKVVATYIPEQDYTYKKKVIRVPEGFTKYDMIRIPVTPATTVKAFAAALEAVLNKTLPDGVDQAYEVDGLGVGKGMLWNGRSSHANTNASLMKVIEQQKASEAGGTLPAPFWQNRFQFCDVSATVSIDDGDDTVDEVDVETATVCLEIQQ
# [3] = target: T2, Aspartate--tRNA(Asp/Asn) ligase (Mycobacterium tuberculosis (strain ATCC 25618 / H37Rv)) (UniProt P9WFW3); assay: Assay for Asp RNA synthetase-1 from Mycobacterium tuberculosis; assay type: functional; settings: 30 µM; note: in the data most compounds retested in dose-response had high values
# T2 sequence (whole entry): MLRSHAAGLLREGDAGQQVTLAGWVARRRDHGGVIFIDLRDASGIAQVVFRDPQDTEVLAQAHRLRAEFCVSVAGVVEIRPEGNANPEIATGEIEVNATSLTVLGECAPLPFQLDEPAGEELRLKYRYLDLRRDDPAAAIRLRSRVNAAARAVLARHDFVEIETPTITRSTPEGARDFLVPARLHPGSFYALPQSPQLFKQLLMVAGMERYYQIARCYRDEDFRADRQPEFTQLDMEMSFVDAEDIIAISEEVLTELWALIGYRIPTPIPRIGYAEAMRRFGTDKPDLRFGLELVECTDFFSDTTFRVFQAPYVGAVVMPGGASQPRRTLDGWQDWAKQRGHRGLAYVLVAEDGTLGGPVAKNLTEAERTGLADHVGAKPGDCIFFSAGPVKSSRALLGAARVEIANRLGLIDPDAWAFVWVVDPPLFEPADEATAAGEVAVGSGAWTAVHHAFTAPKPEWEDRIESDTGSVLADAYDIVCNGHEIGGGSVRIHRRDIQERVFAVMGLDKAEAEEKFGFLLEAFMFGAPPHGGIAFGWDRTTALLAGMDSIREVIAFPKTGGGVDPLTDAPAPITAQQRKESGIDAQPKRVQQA
# [4] = target: Sialic acid-binding Ig-like lectin 9 (Homo sapiens) (UniProt Q9Y336); assay: Hs-Siglec9 ALPHAscreen SOP 20170721; settings: 10 µM
# Sialic acid-binding Ig-like lectin 9 (Homo sapiens), sequence (Q9Y336 whole entry): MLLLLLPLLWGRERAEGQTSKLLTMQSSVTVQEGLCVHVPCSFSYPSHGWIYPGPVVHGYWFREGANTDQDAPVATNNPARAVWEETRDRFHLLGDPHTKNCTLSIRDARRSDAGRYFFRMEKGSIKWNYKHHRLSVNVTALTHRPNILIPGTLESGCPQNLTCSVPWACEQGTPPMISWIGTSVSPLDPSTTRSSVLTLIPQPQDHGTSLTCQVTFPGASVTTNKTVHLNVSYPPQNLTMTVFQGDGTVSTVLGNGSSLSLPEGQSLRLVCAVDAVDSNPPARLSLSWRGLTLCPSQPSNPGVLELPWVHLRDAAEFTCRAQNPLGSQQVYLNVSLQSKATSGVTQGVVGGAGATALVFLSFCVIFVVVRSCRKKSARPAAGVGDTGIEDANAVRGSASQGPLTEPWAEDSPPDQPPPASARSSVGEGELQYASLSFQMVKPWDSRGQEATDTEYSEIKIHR
# Trypanosoma cruzi = assay: Trypanosoma cruzi phosphomannomutase and mannose-1-phosphate guanylyltransferase assay; assay type: functional; settings: 10 µM
# [5] = target: T3, Arginase-2, mitochondrial (Homo sapiens) (UniProt P78540); assay: in vitro enzyme assay to detect the production of urea directly proportional to the activity of Arginase II; assay type: functional; settings: 33.3 µM; note: in the data most compounds retested in dose-response had high values
# T3 sequence (whole entry): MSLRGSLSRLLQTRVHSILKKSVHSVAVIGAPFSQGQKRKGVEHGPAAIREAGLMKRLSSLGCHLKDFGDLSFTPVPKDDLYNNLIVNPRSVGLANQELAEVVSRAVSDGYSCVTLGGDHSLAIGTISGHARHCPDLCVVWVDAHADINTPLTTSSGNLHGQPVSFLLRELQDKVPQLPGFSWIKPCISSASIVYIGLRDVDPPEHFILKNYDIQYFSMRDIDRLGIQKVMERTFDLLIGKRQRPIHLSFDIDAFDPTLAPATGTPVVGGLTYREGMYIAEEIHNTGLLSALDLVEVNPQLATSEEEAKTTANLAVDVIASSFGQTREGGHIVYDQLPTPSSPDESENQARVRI
# [6] = target: T4, Proteasome subunit beta (Trypanosoma cruzi) (UniProt O96673); assay: Trypanosoma cruzi proteasome chymotrypsin-like activity (TcProtChymo) assay.; note: in the data most compounds retested in dose-response had high values; assay type: functional; settings: 9.37 µM
# T4 sequence (whole entry): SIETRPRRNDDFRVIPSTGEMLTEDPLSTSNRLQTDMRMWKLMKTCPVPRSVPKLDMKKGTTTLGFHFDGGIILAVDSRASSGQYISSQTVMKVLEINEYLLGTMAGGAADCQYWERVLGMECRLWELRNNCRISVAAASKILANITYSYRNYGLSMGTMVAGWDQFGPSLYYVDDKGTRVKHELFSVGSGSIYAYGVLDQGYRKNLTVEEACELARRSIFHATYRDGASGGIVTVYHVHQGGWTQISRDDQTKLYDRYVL
# Homo sapiens = species on record: Homo sapiens; assay: To identify inhibition of the IFN signalling (Jak-Stat) pathway via expression of an eGFP reporter gene under the control of an IFN-stimulated response element (ISRE) containing MxA promoter.; assay type: functional; settings: 30 µM
# [7] = target: Shiga toxin 2 (Escherichia coli O157:H7) (UniProt P09385+P09386); assay: E. coli 0.157:H7 Shiga Toxin SOP - stx2 screening assay; assay type: functional; settings: 30 µM
# [8] = target: T5, Tyrosyl-tRNA synthetase, putative (Trypanosoma cruzi (strain CL Brener)) (UniProt Q4DSP6); assay: Trypanosoma cruzi tyrosyl tRNA synthetase (TcYRS) _High Tyrosine SOP; assay type: functional; settings: 30 µM; note: in the data most compounds retested in dose-response had high values
# T5 sequence (whole entry): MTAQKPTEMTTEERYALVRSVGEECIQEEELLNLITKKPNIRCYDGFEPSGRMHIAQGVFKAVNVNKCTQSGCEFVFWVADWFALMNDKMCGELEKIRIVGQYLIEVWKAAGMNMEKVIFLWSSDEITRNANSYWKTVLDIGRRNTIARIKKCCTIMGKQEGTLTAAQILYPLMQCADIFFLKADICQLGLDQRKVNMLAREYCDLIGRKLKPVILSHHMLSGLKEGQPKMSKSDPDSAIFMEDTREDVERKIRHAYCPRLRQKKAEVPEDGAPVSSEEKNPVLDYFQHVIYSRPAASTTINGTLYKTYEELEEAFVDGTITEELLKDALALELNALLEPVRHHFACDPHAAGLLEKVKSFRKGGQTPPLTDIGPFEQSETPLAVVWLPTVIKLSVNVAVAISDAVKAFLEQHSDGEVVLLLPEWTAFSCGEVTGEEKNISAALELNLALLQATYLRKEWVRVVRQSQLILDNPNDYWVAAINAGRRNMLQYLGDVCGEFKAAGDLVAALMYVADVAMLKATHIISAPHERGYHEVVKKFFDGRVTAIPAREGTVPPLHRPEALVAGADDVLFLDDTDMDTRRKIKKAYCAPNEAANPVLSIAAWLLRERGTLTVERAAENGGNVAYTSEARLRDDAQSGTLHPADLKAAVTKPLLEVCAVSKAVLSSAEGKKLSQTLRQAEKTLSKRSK
# [9] = target: T5, Tyrosyl-tRNA synthetase, putative (Trypanosoma cruzi (strain CL Brener)); assay: Trypanosoma cruzi tyrosyl tRNA synthetase (TcYRS) SOP; assay type: functional; settings: 30 µM
# [10] = target: Chromo domain-containing protein 1 (Saccharomyces cerevisiae (strain ATCC 204508 / S288c) (Baker's yeast)) (UniProt P32657); assay: ScCHD-1 Enzyme Inhibition Assay; assay type: functional; settings: 30 µM; note: in the data most compounds retested in dose-response had high values
# Chromo domain-containing protein 1 (Saccharomyces cerevisiae (strain ATCC 204508 / S288c) (Baker's yeast)), sequence (P32657 whole entry, the tested form may be a part): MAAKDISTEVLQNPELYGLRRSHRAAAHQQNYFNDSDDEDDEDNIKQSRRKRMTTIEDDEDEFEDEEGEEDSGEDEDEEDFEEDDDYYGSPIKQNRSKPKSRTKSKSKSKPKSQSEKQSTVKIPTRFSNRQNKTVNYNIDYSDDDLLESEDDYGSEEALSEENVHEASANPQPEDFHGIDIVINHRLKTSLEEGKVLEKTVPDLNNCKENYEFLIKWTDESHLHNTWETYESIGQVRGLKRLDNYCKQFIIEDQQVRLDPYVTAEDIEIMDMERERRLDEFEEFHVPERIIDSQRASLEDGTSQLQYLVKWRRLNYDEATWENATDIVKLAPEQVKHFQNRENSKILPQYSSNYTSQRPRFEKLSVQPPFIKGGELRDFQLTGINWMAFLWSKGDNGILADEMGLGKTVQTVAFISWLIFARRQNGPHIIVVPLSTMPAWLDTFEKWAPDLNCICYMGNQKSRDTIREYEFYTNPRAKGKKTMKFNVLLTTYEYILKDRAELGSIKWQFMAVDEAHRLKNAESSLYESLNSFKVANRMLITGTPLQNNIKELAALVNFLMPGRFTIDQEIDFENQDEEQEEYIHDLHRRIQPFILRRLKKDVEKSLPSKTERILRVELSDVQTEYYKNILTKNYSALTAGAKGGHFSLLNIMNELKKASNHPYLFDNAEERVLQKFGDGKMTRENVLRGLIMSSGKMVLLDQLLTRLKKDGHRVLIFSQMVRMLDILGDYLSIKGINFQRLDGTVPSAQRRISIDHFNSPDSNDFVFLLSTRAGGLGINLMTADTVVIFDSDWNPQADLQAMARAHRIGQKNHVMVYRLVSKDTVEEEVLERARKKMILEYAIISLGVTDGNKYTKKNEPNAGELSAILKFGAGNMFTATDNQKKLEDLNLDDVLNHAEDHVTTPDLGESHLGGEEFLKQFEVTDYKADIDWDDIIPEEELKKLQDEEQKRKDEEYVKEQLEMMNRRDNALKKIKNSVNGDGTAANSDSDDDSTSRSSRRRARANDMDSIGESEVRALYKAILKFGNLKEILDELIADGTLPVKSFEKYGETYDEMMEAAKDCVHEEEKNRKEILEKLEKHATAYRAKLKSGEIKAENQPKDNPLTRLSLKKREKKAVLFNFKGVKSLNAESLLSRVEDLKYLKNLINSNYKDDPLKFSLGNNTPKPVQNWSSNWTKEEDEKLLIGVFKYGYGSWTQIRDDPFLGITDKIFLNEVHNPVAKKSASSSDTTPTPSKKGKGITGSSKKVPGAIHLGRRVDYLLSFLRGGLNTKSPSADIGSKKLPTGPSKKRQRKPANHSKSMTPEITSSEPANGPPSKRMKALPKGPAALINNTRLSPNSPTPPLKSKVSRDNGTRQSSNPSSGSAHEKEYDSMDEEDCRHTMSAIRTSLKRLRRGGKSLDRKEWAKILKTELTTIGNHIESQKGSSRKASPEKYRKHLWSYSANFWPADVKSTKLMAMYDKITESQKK
Compound,Percent Effect [1],Percent Effect [2],Percent Effect [3],Percent Effect [4],Percent Effect (Trypanosoma cruzi),Percent Effect [5],Percent Effect [6],Percent Effect (Homo sapiens),Percent Effect [7],Percent Effect [8],Percent Effect [9],Percent Effect [10]
Fc1cnc(N2CCCC3(CCN(Cc4ccsc4)C3)C2)nc1 (configuration not stated),-5.76%,3.9%,9.59%,-1.26%,3.02%,-5.26%,8.56%,-2.16%,-9.72%,6.84%,7.69%,14.2%
CCCN1C(=O)CC2(CCCNC2)C1=O (configuration not stated),-4.19%,11.7%,3.28%,-2.44%,-1.13%,-0.913%,3.86%,-15.1%,2.28%,1.93%,7.5%,-2.73%
CC[C@H]1N(C)CCC[C@]12CCC(=O)N2Cc1ccncc1,-1.96%,32.5%,0.228%,0.456%,1.69%,-1.83%,14.3%,16.7%,-15.6%,7.73%,10%,-8.84%
CC(C)(C)n1cc(C(=O)NCCCn2ccnc2)c2cccnc21,3.93%,17.3%,6.13%,-8.62%,4.73%,1.77%,19.1%,29.9%,-3.75%,2.12%,15%,-24.1%
c1cnc(N2CCC3(CCN(CC4CCOC4)C3)CC2)nc1 (configuration not stated),-3.76%,6.49%,8.74%,-2.65%,-2.63%,0.405%,10.2%,0.479%,-3.12%,2.63%,7.69%,-4.21%
NC[C@H]1[C@H]2CN(Cc3ccccc3)C[C@@H]12,-1.98%,19.5%,-0.091%,2.06%,-0.938%,1.83%,7.81%,31%,-5.17%,4.83%,15%,-6.97%
C[C@@H]1CN(Cc2ccsc2)C[C@]12CCN(Cc1cccnc1)C2=O,-4.41%,1.3%,-1.62%,1.42%,-1.69%,1.37%,-4.03%,25.2%,-6.36%,0%,-10%,-0.115%
CCc1nc(CC(=O)N2CCCC2CN2CCCC2)cs1 (configuration not stated),-0.0825%,0%,-3.69%,1.63%,-2.01%,5.32%,11.1%,-4.98%,-5.61%,2.63%,2.56%,-5.66%
Cc1cc(CN2CC[C@H]3C[C@H](C(=O)N(C)C)O[C@@H]3C2)no1,-4.45%,3.9%,-0.0763%,14.4%,5.36%,12.6%,13.3%,-6.77%,-6.84%,2.63%,-5.13%,20.4%
CSc1cccc(CNC(=O)C2CC(=O)N(CCN(C)C)C2)c1 (configuration not stated),–,–,2.84%,–,–,–,–,–,–,–,–,–
c1ccc(N2CCCC3(CCN(Cc4cccs4)C3)C2)nc1 (configuration not stated),-7.4%,16.9%,-1.46%,-2.35%,-2.81%,-0.913%,10.4%,17.3%,5.58%,1.93%,-2.5%,-9.64%
FC(F)(F)COCCN1CCCC(c2noc(C3CC3)n2)C1 (configuration not stated),–,–,-0.517%,–,–,–,–,–,–,–,–,–
CN(C)CCN1CCCC12CCN(C(=O)c1cccnc1)CC2,-0.609%,3.9%,1.98%,-1.37%,0.563%,4.11%,8.5%,-12.2%,-15.3%,3.87%,7.5%,1.23%
Cc1nn(C)c(N(C)C)c1CNC(C)Cc1c(F)cccc1F (configuration not stated),-1.71%,26%,3.29%,10.5%,4.85%,5.12%,7.89%,5.28%,-17.2%,6.86%,23.5%,-9.67%
O=C(NCC(F)(F)F)C1=NOC2(CCCNC2)C1 (configuration not stated),-8.38%,3.9%,1.78%,4%,-3.21%,-4.86%,4.15%,-6.57%,13.8%,4.74%,2.56%,-0.335%
COc1ccc(C(=O)C2CCCN(Cc3ccc(C)o3)C2)c(OC)c1 (configuration not stated),-3.9%,-5.41%,-4.91%,3.98%,-2.04%,1.75%,7.71%,-5.12%,-2.98%,1.6%,7.32%,2.92%
CN1CCC2(CC1)C(=O)N(CC1CC1)c1ccccc12,-2.83%,9.09%,-2.3%,-0.296%,-1.69%,3.65%,1.12%,2.83%,4.66%,-0.966%,0%,-9.03%
